This is an account of results in PubChem BioAssay AID1851 (National Center for Advancing Translational Sciences (NCATS), 2009).

Molecules are shown by their SMILES. Screen size: about 16,000 compounds; about 5,800 (36%) were called active. Not shown: some 23% with an inconclusive outcome. The list shows a part of the results. A number with no mark means an inactive call. Calls follow the shape of the dose curve; as a rule, active = well fitted curve in the direction sought with a large enough effect; inconclusive = small, poorly fitted or top-dose-only effect, or effect the other way; inactive = no such curve, though single readings can be large or run the other way.
% is scaled to controls: 0 for no effect and ±100 for the full control effect.

The target in this experiment is Cytochrome P450 2C19 (Homo sapiens) (UniProt P33261). The experiment in a line: Cytochrome panel assay with activity outcomes. Conditions: recombinant CYP, pro-luciferin dealkylation, luminescence, p450-cyp2c19; series mostly up to 57.1 µM; activity, negative = inhibition: at the top concentration.
Sequence of Cytochrome P450 2C19 (Homo sapiens) (P33261 whole entry, looked up): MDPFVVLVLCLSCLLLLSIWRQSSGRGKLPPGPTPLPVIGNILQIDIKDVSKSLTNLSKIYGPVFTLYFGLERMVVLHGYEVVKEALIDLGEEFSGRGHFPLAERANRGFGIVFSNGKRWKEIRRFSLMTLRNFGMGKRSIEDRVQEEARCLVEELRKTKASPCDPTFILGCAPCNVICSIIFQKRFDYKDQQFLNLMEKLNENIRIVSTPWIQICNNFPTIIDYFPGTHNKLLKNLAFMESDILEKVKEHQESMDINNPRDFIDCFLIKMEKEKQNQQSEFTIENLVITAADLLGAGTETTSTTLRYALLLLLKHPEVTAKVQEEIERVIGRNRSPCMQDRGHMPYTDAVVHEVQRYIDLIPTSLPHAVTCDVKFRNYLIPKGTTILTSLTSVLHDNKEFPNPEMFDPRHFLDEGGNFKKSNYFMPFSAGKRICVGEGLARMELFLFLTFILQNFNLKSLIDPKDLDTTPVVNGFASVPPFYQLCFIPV
Take `Cn1cccc1C(=O)N1CCC[C@@]2(CCN(Cc3ccc(C#N)cc3)C2)C1`: the “activity, negative = inhibition” value was 11.3%.
The same measure, in the same setting: the same measure for `Cc1ccc(S(=O)(=O)NC(=O)NN2C[C@H]3CCC[C@@H]3C2)cc1`: -36.1% [at 25.6 µM].
Same read-out and setting: the same measure for `CC1(C)S[C@@H]2[C@H](NC(=O)[C@@H](N)c3ccc(O)cc3)C(=O)N2[C@H]1C(=O)O`: 3.5% [at 25.6 µM].
Regarding `COc1cccc(-c2nc(NCc3cccnc3)c3ccccc3n2)c1`, the AC50 was 25.1 µM (active).
Turning to `Cc1ccc(-[n+]2cc(=O)o[nH]2)cc1`, the activity, negative = inhibition was -19.9% [at 11.4 µM].
On to `Cc1noc(C)c1COc1cccc(C(=O)OCC(=O)N2CC(=O)Nc3ccccc32)c1`, for which the half-maximal activity concentration (AC50) was 3.16 µM (active).
For `CN1CCN(c2ncnc3ccc(-c4cccc(NS(C)(=O)=O)c4)cc23)CC1`, the “activity, negative = inhibition” value is -17.8%.
Consider `CN(C)c1ccc(/C=C2/C(=O)Nc3ccccc32)cc1`, for which the “activity, negative = inhibition” value is -24.9%.
In the case of `O=C(NCCCN1CCc2ccccc2C1)Nc1ccc(Cl)cc1`, the AC50 was 15.8 µM (active).
In the case of `Cc1c(NC(=S)N/N=C/c2ccc(O)cc2)c(=O)n(-c2ccccc2)n1C`, the “activity, negative = inhibition” value was -16.2%.
Consider `CCO/C(C)=N/n1c2nc3ccccc3nc2c2c(=O)n(CC(C)C)c(C)nc21`, for which the “activity, negative = inhibition” value is -24.5%.
Still for that read-out and setting: for `O=C(O)C[C@@H]1CCCc2ccccc2[C@H]1O` the value was 3.65%; for `CCOC(=O)C1(C(=O)O)NC(=O)CC1c1ccccc1` (stereo not drawn), -18.1%.
On to `CC(C)(N=NC(C)(C)C1=NCCN1)C1=NCCN1`, for which the activity, negative = inhibition was 30.5% [at 11.4 µM].
Take `Fc1ccc2c(c1)C(c1ccncc1)=NNC(c1ccc(Cl)cc1)=N2`: the concentration at half-maximal activity (AC50) was 0.224 µM (active).
Regarding `Cn1nc(C(F)(F)F)c(/C=N/OC(=O)c2ccccc2Cl)c1SCc1ccc(Cl)cc1`, the AC50 is 0.355 µM (active).
For `CCCCN1C(=O)CN(CCc2ccccc2)C(=O)C1c1ccc(OC)cc1` (stereo not drawn), the AC50 was 7.08 µM (active).
On the same count and under the same terms, the same measure for `Cc1ccc(S(=O)(=O)Oc2cc(N)c3c(n2)CCC3)cc1`: 1 µM (active).
With `Cc1ccccc1C(=O)N1CCN(c2ccc([N+](=O)[O-])c(N3CCOCC3)c2)CC1`, the concentration at half-maximal activity (AC50) was 15.8 µM (active).
On to `NCCCCCCCCCCNS(=O)(=O)c1cccc2c(Cl)cccc12`, for which the AC50 was 0.0794 µM (active).
On to `Cn1cccc1C(=O)N1CCC2(CC1)CN(C(=O)Nc1ccccc1)C2`, for which the “activity, negative = inhibition” value is -10.7%.
Turning to `Cc1ccccc1S(=O)(=O)c1c(C)cc(-c2ccccc2)[nH]c1=O`, the “activity, negative = inhibition” value was -7.26%.
On the same count and under the same terms, for `CC(C)(C)NC[C@@H](O)COc1ccccc1C1CCCC1` the value was -24.6% [at 25.6 µM].
As for `C=CCn1c(C(C)NC(=O)c2ccccc2)n[nH]c1=S` (stereo not drawn), the AC50 is 5.01 µM (active).
Same read-out and setting: the same measure for `C=CCN(CC=C)CC(O)Cn1c2ccccc2c2ccccc21` (stereo not drawn): 0.562 µM (active).

The term AC50 denotes the concentration at which the activity in the assay is half-maximal.
